Results filed as inconclusive are left out. A call without a number means that no potency is given here. Activity calls are given as the source filed them. Calls follow the shape of the dose curve; as a rule, active = well fitted cell-killing curve with a large enough effect; inconclusive = small, poorly fitted or top-dose-only effect, or effect the other way; inactive = flat fitted curve, though single readings scatter.
Each compound was assayed on HeLa (assay: Primary qHTS to identify gynecologic anti-cancer compounds using libraries of approved drugs and bioactive compounds (AID 1345084; also: nearly all actives have a fitted effect of over 55% in size)). Conditions: Gynecologic cancer cell panel viability, ATPlite luminescence, 48 h; series mostly up to 57.5 µM.
Procedure, shortened: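 Luminescence from the ATPlite ATP-monitoring reagent indicates viable cell number; lower signal means cytotoxicity. Cells received compound 16 h after seeding and were exposed for 48 h across five concentrations.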
`COc1c(C)cnc(Cn2cc(C#CCC(C)(C)O)c3c(Cl)nc(N)nc32)c1C` was tested, and the Potency was “inactive”. With `CCCc1cc(C)[nH]c(=O)c1CNC(=O)c1cc(-c2ccnc(N3CCN(C)CC3)c2)cc2c1cnn2C(C)C` the Potency was 35.5 µM (active). `COc1ccc(CCc2nc3c(C)c(-c4c(C)noc4C)c(C)cc3n2CCN2CCOCC2)cc1` was tested, and the Potency was “inactive”. `O=C1Nc2nc(-c3c(O)cccc3OCC3CC3)cc([C@@H]3CCCNC3)c2CO1` was tested, and the Potency was “inactive”. For `CN1CCN(c2ccc(OC(F)(F)F)c(Nc3ncc4c(n3)-c3c(c(C(N)=O)nn3CCO)CC4)c2)CC1`, the Potency was 0.224 µM (active). With `O=c1ccc2ccc(OCCCCN3CCN(c4cccc5sccc45)CC3)cc2[nH]1` the Potency was “inactive”. With `C=CC(=O)Nc1cccc(Nc2nc(Nc3ccc(OCCOC)cc3)ncc2F)c1` the Potency was 11.2 µM (active). `COc1cc(CCC2=NN=C(NC(=O)c3ccc(N4C[C@@H](C)N[C@@H](C)C4)cc3)C2)cc(OC)c1` was tested, and the Potency was 20 µM (active). For `C=C1C(=O)O[C@@H]2C(OC(=O)/C(C)=C\C)/C(C)=C\C(=O)/C=C(\C)C[C@H](O)[C@@H]12` (stereo not given in full), the Potency was “inactive”. For `CC1(C)CC[C@]23CO[C@@]4(CCC5[C@@]6(C)CC[C@H](O[C@@H]7OC[C@H](O[C@@H]8O[C@H](CO)[C@@H](O)[C@H](O)[C@H]8O[C@@H]8OC[C@@H](O)[C@H](O)[C@H]8O)[C@H](O)[C@H]7O[C@@H]7O[C@H](CO)[C@@H](O)[C@H](O)[C@H]7O)[C@@](C)(CO)C6CC[C@@]5(C)[C@]4(C)C[C@H]2O)[C@@H]3C1` (stereo not given in full), the activity change, negative = cytotoxicity was -0.159% [at 11.6 µM] (inactive).

Reference: PubChem BioAssay (NCATS)
Potency is read from the fitted curve at half-maximal effect.
